Results published in PubChem BioAssay.
Unmarked numbers belong to inactive results. A call without a number means that no potency is given here. For some of these results: Potency and affinity values are given separately. Activity calls are given as the source filed them. Unless noted, how the calls were made is not given here.

Legend:
[1] = antimalarial activity against Dd2 strain (AID 2302;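 active means growth inhibition above 50% at the single 2 µM test dose, taken to imply half-maximal potency below 2 µM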); settings: P. falciparum Dd2 in RBCs, LDH growth readout, 72 h; at 2 µM; hits give high values
[2] = HepG2 cytotoxicity, primary screen, cytotoxicity control for P. falciparum antimalarial project, cell-based, ATP luminescence (AID 2303;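 active means inhibition above 50%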); settings: HepG2 viability, 24-48 h, at 10 µM, hits give high values
[3] = molecular target: L-lactate dehydrogenase (Plasmodium falciparum (isolate CDC / Honduras)) (UniProt Q27743); assay: PfLDH activity inhibition – cell lysate, 3D7 strain, counter-screen for P. falciparum growth inhibition project (AID 2304); settings: P. falciparum 3D7 crude extract, LDH APAD/NBT absorbance; at 2 µM; hits give high values
[4] = inhibition of 3D7 malaria parasite growth – strain 3D7 (AID 2306); settings: P. falciparum 3D7 erythrocytic growth, LDH absorbance, 72 h; at 2 µM; hits give high values
[5] = molecular target: Calcium-dependent protein kinase 1 (Plasmodium falciparum (isolate 3D7)) (UniProt P62344); assay: PfCDPK1 kinase inhibitors, biochemical, TCAMS library (AID 1159585; cut-off not given, nearly all actives have IC50 up to about 0.98 µM;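 further: inhibitors leave more ATP so luminescence rises with inhibition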); settings: recombinant PfCDPK1, Kinase-Glo ATP depletion luminescence
[6] = molecular target: Plasmodium falciparum protein kinase 6 (PK6, PF3D7_1337100) (UniProt Q8IDW1); assay: PfPK6 kinase inhibitors, biochemical, TCAMS library (AID 1159586); settings: recombinant PfPK6, Kinase-Glo ATP depletion luminescence
[7] = molecular target: Protein kinase 7 (PK7), Plasmodium falciparum 3D7 (PF3D7_0213400) (UniProt Q7YTF7); assay: inhibition of Plasmodium PK7 catalytic activity – biochemical, TCAMS antimalarial set, Kinase-Glo luminescence (AID 1159587); settings: recombinant PfPK7, Kinase-Glo ATP depletion luminescence
[8] = molecular target: Calcium-dependent protein kinase 4 (Plasmodium falciparum (isolate 3D7)) (UniProt Q8IBS5); assay: PfCDPK4 kinase inhibitors, biochemical, TCAMS library (AID 1159588; cut-off not given, nearly all actives have IC50 up to about 0.91 µM); settings: recombinant PfCDPK4, Kinase-Glo ATP depletion luminescence
Chain of Calcium-dependent protein kinase 4 (Plasmodium falciparum (isolate 3D7)) (Q8IBS5 whole entry, looked up): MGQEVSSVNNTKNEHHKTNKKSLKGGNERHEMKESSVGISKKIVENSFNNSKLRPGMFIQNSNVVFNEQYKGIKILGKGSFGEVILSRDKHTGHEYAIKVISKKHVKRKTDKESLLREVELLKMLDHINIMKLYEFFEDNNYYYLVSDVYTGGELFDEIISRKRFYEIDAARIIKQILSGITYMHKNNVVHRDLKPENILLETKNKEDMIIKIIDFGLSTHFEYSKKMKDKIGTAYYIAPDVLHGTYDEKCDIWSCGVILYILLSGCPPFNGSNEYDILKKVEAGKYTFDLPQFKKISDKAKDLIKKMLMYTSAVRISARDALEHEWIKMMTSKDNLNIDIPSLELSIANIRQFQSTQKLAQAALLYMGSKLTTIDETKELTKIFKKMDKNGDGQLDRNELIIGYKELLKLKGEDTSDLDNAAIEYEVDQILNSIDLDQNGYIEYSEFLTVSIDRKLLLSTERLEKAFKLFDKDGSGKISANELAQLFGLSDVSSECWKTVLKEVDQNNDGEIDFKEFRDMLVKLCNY

Chain of Protein kinase 7 (PK7), Plasmodium falciparum 3D7 (PF3D7_0213400) (Q7YTF7 1-343): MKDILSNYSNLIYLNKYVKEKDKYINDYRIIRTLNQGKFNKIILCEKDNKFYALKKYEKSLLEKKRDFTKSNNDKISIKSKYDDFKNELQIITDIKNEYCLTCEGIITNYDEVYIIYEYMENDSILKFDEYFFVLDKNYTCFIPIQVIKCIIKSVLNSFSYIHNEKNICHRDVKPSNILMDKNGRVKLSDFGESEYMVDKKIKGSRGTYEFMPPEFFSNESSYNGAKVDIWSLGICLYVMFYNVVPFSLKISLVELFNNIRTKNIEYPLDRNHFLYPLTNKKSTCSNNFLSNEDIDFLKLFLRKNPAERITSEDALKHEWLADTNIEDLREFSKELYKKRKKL
Chain of Plasmodium falciparum protein kinase 6 (PK6, PF3D7_1337100) (Q8IDW1 1-305): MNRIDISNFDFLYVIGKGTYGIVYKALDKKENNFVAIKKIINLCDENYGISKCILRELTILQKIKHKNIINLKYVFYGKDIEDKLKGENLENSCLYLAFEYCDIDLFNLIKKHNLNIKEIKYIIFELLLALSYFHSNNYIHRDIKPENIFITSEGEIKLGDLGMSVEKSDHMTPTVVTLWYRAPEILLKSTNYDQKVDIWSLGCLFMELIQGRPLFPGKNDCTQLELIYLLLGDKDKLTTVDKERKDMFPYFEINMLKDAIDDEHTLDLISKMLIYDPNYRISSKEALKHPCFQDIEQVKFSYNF
Chain of Calcium-dependent protein kinase 1 (Plasmodium falciparum (isolate 3D7)) (P62344 whole entry, looked up): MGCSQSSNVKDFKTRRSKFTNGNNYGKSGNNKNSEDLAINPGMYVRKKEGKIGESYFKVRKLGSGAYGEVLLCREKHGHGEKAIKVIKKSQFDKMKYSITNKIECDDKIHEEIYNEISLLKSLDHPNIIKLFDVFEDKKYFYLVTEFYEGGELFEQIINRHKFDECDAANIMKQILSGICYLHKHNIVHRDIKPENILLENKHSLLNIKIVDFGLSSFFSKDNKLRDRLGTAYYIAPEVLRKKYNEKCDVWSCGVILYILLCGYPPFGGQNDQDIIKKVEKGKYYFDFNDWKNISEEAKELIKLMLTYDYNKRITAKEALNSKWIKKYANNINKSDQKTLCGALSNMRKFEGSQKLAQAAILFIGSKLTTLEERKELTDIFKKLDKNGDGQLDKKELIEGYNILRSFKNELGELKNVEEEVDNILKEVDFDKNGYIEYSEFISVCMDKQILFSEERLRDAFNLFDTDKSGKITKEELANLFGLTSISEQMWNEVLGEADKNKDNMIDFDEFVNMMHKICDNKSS
Chain of L-lactate dehydrogenase (Plasmodium falciparum (isolate CDC / Honduras)) (Q27743 whole entry, looked up): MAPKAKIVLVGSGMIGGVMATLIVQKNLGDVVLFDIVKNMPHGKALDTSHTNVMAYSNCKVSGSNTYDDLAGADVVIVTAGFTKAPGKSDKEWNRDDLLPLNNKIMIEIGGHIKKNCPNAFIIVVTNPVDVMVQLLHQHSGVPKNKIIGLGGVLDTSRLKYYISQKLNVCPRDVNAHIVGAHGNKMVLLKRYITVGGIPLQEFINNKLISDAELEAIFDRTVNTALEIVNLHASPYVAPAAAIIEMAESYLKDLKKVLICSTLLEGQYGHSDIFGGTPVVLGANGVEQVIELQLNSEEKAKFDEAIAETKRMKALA

Row | Compound | growth inhibition [1] | inhibition [2] | inhibition [3] | growth inhibition [4] | outcome [5] | outcome [6] | outcome [7] | outcome [8]
1 | Cc1ccccc1C1CCN(c2ncc(C(=O)Nc3ccccc3)cc2Cl)CC1 | 83% (active) | 29% | -3% | 83% (active) | inactive | inactive | inactive | inactive
2 | Cc1cccc(/C=C/C(=O)NC2CCC(N3CCC(c4ccccc4C)CC3)CC2)c1 (stereo not drawn) | 20% | 67% (active) | -3% | 92% (active) | inactive | inactive | inactive | inactive
3 | N#Cc1ccc(CN2CCC(Oc3ccc(NC(=O)c4cccs4)cc3Cl)C2)cc1 (stereo not drawn) | 95% (active) | 31% | -2% | 96% (active) | inactive | inactive | inactive | inactive
4 | O=C(NCCN1CCCC1)N1CCCN(c2ncnc3cc(-c4ccc(Cl)cc4)sc23)CC1 | 32% | 13% | 6% | 96% (active) | inactive | inactive | inactive | inactive
5 | COc1ccc(NC(=O)[C@H](Cc2ccccc2)Nc2cc(C)nc(NCCc3ccc(F)cc3)n2)cc1 | 82% (active) | 17% | -3% | 101% (active) | inactive | inactive | inactive | inactive
6 | CC(=O)Nc1ccc(C(=O)Nc2cccc(-c3ccc(-c4nc5c(C)cccc5[nH]4)cc3)c2)cn1 | 94% (active) | 25% | 4% | 100% (active) | inactive | inactive | inactive | inactive
7 | CN(C)c1ccnc2ccc(NC(=O)Nc3ccnc4ccccc34)cc12 | 99% (active) | 15% | 3% | 100% (active) | inactive | inactive | inactive | inactive
8 | Cc1ccc2[nH]c(-c3ccc(/C=C/C(=O)NC4CCN(Cc5ccccc5)CC4)cc3)nc2c1C | 92% (active) | 22% | 4% | 101% (active) | inactive | inactive | inactive | inactive
9 | C(=N\Nc1nccc2sc(-c3cccnc3)cc12)/c1cccnc1 | 54% (active) | 5% | 5% | 98% (active) | inactive | inactive | inactive | inactive
10 | Cc1cccc(CNc2nc(C)cc(N[C@@H](CC(C)C)C(=O)NCCOc3ccccc3)n2)c1 | 35% | 15% | -1% | 93% (active) | inactive | inactive | inactive | inactive
11 | COc1ccc2c(NN=Cc3ccc(Cl)cc3)ccnc2c1 | 100% (active) | 8% | 5% | 101% (active) | inactive | inactive | inactive | inactive
12 | Cc1c(C(=O)N(C)C)sc2c1c(=O)n(Cc1ccccc1)c(=O)n2CC(=O)Nc1ccccc1F | 98% (active) | 13% | -1% | 97% (active) | inactive | inactive | inactive | inactive
13 | COc1ccc(Nc2nccc(-c3ccc4c(-c5ccsc5)cnc(N)c4c3)n2)cc1 | 98% (active) | 38% | -1% | 101% (active) | inactive | inactive | inactive | inactive
14 | COc1cc(C(=O)Nc2ccc3nc(N4CCN(C)CC4)cc(C)c3c2)cc(OC)c1OC | 79% (active) | 18% | -6% | 102% (active) | inactive | inactive | inactive | inactive
15 | COc1ccc(C2C(C(=O)Nc3ccc4c(c3)OCO4)c3cc(OC)c(OC)cc3C(=O)N2C)cc1 (stereo not drawn) | 54% (active) | 12% | -4% | 89% (active) | inactive | inactive | inactive | inactive
16 | CO/C(=C\C=C\c1cc2cc(Cl)c(Cl)cc2[nH]1)C(=O)NCC(C)(C)CN(C)C | 27% | 35% | 1% | 81% (active) | inactive | inactive | inactive | inactive
17 | CC(C)CC(=O)N1CCNC[C@@H]1C(=O)NCc1ccc(Cl)c(Cl)c1 | 16% | -3% | -3% | 99% (active) | inactive | inactive | inactive | inactive
18 | O=C(O)c1cccc2c(-c3ccncc3)cccc12 | 1% | 29% | -1% | 97% (active) | inactive | inactive | inactive | inactive
19 | c1ccc(-c2cccc(-c3ccccn3)n2)nc1 | 99% (active) | 45% | -1% | 98% (active) | inactive | inactive | inactive | inactive
20 | COc1ccc(NS(=O)(=O)c2ccccc2Br)cc1N1CCN(C)CC1 | 3% | 2% | -3% | 94% (active) | inactive | inactive | inactive | inactive
21 | O=c1cc(NCCCN(Cc2ccccc2)Cc2ccccc2)[nH]c2ccccc12 | 93% (active) | 7% | -3% | 100% (active) | inactive | inactive | inactive | inactive

Row | Compound | growth inhibition [1] | inhibition [2] | inhibition [3] | growth inhibition [4] | outcome [5] | outcome [6] | outcome [7] | outcome [8]
22 | CCCc1cc(NCc2ccncc2)nc(Nc2ccc(F)cc2)n1 | 6% | 9% | -7% | 90% (active) | inactive | inactive | inactive | inactive
23 | O=C(O)CCCN1CCCC(=C(c2ccccc2)c2ccccc2)C1 | 2% | -5% | 0% | 82% (active) | inactive | inactive | inactive | inactive
24 | COc1nc2c(CCN3CC[C@H](NCc4cc(C#N)c5c(c4)OCCO5)[C@H](O)C3)ccnc2cc1F | 41% | 18% | -3% | 95% (active) | inactive | inactive | inactive | inactive
25 | COc1ccc2nc3cc(Cl)ccc3c(N)c2c1 | 100% (active) | 100% (active) | -5% | 102% (active) | inactive | inactive | inactive | inactive
26 | COc1ccc(C(=O)NCc2ccc(N)nc2C)cc1Nc1ncc(-c2cccc(N(C)C)c2)cn1 | 68% (active) | 9% | -1% | 89% (active) | inactive | inactive | inactive | inactive
27 | C#Cc1cccc(NC(=O)[C@H](CC2CCCCC2)Nc2ccc(C#N)c3ccccc23)c1 | 99% (active) | 48% | -1% | 100% (active) | inactive | inactive | inactive | inactive
28 | CS(=O)(=O)c1cccc(-c2cnc3[nH]cc(-c4ccc(C(=O)O)cc4)c3c2)c1 | 100% (active) | 6% | -2% | 99% (active) | inactive | inactive | inactive | inactive
29 | O=C(Cc1cnc[nH]1)Nc1cccc(-c2ccc(-c3nc4ccc(C(F)(F)F)cc4[nH]3)cc2)c1 | 99% (active) | 10% | -1% | 102% (active) | inactive | inactive | inactive | inactive
30 | CCOc1ccc(Cc2c(C)nc3nc(N)nc(N)c3c2C)cc1 | 7% | 63% (active) | 0% | 91% (active) | inactive | inactive | inactive | inactive
31 | CN1CCCCC1CCc1cc(C(=O)Nc2ccc(-c3ccc(O)cc3)cc2)ccc1O (stereo not drawn) | 11% | 6% | 3% | 91% (active) | inactive | inactive | inactive | inactive
32 | COCC(C)n1c(C)cc(C(=O)CSc2nnc(Nc3ccccc3)s2)c1C (stereo not drawn) | 98% (active) | -5% | -6% | 97% (active) | inactive | inactive | inactive | inactive
33 | CCCc1cc(C)ccc1OCCCON1C(NC(=O)OCC)=NC(NC(=O)OCC)=NC1(C)C | 97% (active) | 62% (active) | 0% | 95% (active) | inactive | inactive | inactive | inactive
34 | COc1ccc2nccc(CCN3C[C@H](CNCc4ccc5c(n4)NC(=O)CS5)[C@H](O)C3)c2n1 | 26% | 4% | -2% | 86% (active) | inactive | inactive | inactive | inactive
35 | FC(F)(F)c1ccc2nc(-c3ccc(-c4cccc(CNCC5CCCO5)c4)s3)[nH]c2c1 (stereo not drawn) | 99% (active) | 37% | -7% | 99% (active) | inactive | inactive | inactive | inactive
36 | Cc1ccc(C)c(CC(=O)N2CCC(n3c(C)nc4ccc(F)cc43)CC2)c1 | 99% (active) | -2% | 1% | 100% (active) | inactive | inactive | inactive | inactive
37 | FC(F)(F)c1ccc2nc(-c3ccc(-c4ccc(CN5CCN(c6ccncc6)CC5)cc4)s3)[nH]c2c1 | 50% (active) | 97% (active) | 2% | 100% (active) | inactive | inactive | inactive | inactive
38 | N#Cc1ccc2c(c1)CCN(CCC1CCC(NC(=O)/C=C/c3c[nH]c4c(Br)cccc34)CC1)CC2 (stereo not drawn) | 65% (active) | 32% | 0% | 101% (active) | inactive | inactive | inactive | inactive
39 | CC(=O)c1ccc(-c2ccc(C(=O)NCCCCN3CCC(c4ccc5c(c4O)CCCC5)CC3)cc2)cc1 | 83% (active) | 87% (active) | 1% | 100% (active) | inactive | inactive | inactive | inactive
40 | CCn1ccc2c(N3CCCC3=O)cc(C(=O)N[C@@H](Cc3ccccc3)[C@H](O)CNC(C)(C)CCCC(C)C)cc21 | 98% (active) | 11% | -3% | 96% (active) | inactive | inactive | inactive | inactive
41 | CC(=O)c1sc(NC(=O)Nc2ccc(C)cc2C)nc1C | 68% (active) | 5% | 0% | 96% (active) | inactive | inactive | inactive | inactive
